# From PubChem BioAssay (NCATS)
# Records with an inconclusive call do not appear. Entries that show only a call come without a potency. Unmarked numbers belong to inactive results. Active and inactive are the calls of the source. Calls come from the whole dose curve; as a rule, active = well fitted inhibition curve with a large enough effect; inconclusive = small, poorly fitted or top-dose-only effect; inactive = flat fitted curve, though single readings scatter.
# What was measured:
# W2 = assay: qHTS profiling for inhibitors of Plasmodium falciparum proliferation (AID 504749); note: potency is the fitted concentration of half-maximal effect; conditions: P. falciparum in erythrocytes, SYBR Green DNA, 72 h; series mostly up to 28.7 µM
# Summary of the method: (§1)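 In a 72 h erythrocytic culture (37 C, humidified, 5% CO2) at 2.5% hematocrit and 0.3% starting parasitemia, compounds were tested; SYBR Green I in detergent lysis buffer stained parasite DNA overnight.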
# KB-3-1 = assay: Cytotoxic Profiling of Annotated Libraries Using Quantitative High-Throughput Screening (AID 1296008); conditions: Five cell lines viability, CellTiter-Glo ATP luminescence, 48-72 h; max response: active compounds read low
# Summary of the method: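 Cytotoxicity was measured as CellTiter-Glo ATP luminescence, read after 10 min at room temperature. Compound treatment of the cells lasted 48 or 72 hr at 37 degrees Celsius in a qHTS format.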
# TAB109 = assay: qHTS profiling for inhibitors of Plasmodium falciparum proliferation (AID 504749); note: potency is the fitted concentration of half-maximal effect; conditions: P. falciparum in erythrocytes, SYBR Green DNA, 72 h; series mostly up to 28.7 µM
# Summary of the method: as §1
# SC27B = assay: as above; conditions: P. falciparum in erythrocytes, SYBR Green DNA, 72 h; series mostly up to 28.7 µM
# Summary of the method: as §1
# TAB113 = assay: as above; conditions: P. falciparum in erythrocytes, SYBR Green DNA, 72 h; series mostly up to 28.7 µM
# Summary of the method: as §1
# TAB165 = assay: as above; conditions: P. falciparum in erythrocytes, SYBR Green DNA, 72 h; series mostly up to 28.7 µM
# Summary of the method: as §1
# Note: nearly all actives have a fitted effect of over 60% in size.
SMILES,Potency (W2),max response (KB-3-1) [%],Potency (TAB109),Potency (SC27B),Potency (TAB113),Potency (TAB165)
CNC(=O)Oc1ccccc1C(=O)Nc1ccccc1,13.5 µM (active),-7.71,–,–,–,–
C[C@H]1CCC[C@H](O)CCCCCc2cc(O)cc(O)c2C(=O)O1,–,–,inactive,–,–,–
CCNC(C)Cc1cccc(C(F)(F)F)c1 (stereo not given),–,–,inactive,inactive,inactive,inactive
C[N+]1(C)CCCCC1COC(=O)C(O)(c1ccccc1)c1ccccc1 (stereo not given),–,–,inactive,inactive,inactive,inactive
Oc1cccc[c]1[Hg][Cl],4.78 µM (active),–,3.98 µM (active),10 µM (active),10 µM (active),7.94 µM (active)
[N-]=[N+]=CC(=O)OCC(N)C(=O)O (stereo not given),inactive,–,inactive,inactive,inactive,inactive
O=c1[nH]cc(N(CCCl)CCCl)c(=O)[nH]1,inactive,–,inactive,inactive,inactive,inactive
O=C1C2CC=CCC2C(=O)N1SC(Cl)(Cl)Cl (stereo not given),–,–,inactive,inactive,inactive,inactive
C#CC(C)(O)CC (stereo not given),inactive,–,inactive,inactive,inactive,inactive
CC12NC(Cc3ccccc31)c1ccccc12 (stereo not given),4.26 µM (active),–,2.82 µM (active),–,–,–
OC(c1ccccc1)(c1ccccc1)C1CN2CCC1CC2 (stereo not given),–,–,–,inactive,inactive,inactive
